Measurements from PubChem BioAssay AID493231 (Broad Institute, 2011).
Results with a measured potency or affinity are listed apart. Activity calls are given as the source filed them. How the calls were made is not given here.

These molecules were tested against Acyl-homoserine lactone acylase PvdQ (Pseudomonas aeruginosa (strain ATCC 15692 / DSM 22644 / CIP 104116 / JCM 14847 / LMG 12228 / 1C / PRS 101 / PAO1)) (UniProt Q9I194) (assay: P. aeruginosa PvdQ acylase inhibitors, dose response, biochemical, fluorescence, plate reader and imaging, cherry-picks (AID 493231;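 further: more negative values mean stronger inhibition of the acylase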)). Conditions: purified PvdQ acylase, fluorogenic substrate; series mostly up to 10 µM.
Sequence of Acyl-homoserine lactone acylase PvdQ (Pseudomonas aeruginosa (strain ATCC 15692 / DSM 22644 / CIP 104116 / JCM 14847 / LMG 12228 / 1C / PRS 101 / PAO1)) (Q9I194 whole entry, looked up): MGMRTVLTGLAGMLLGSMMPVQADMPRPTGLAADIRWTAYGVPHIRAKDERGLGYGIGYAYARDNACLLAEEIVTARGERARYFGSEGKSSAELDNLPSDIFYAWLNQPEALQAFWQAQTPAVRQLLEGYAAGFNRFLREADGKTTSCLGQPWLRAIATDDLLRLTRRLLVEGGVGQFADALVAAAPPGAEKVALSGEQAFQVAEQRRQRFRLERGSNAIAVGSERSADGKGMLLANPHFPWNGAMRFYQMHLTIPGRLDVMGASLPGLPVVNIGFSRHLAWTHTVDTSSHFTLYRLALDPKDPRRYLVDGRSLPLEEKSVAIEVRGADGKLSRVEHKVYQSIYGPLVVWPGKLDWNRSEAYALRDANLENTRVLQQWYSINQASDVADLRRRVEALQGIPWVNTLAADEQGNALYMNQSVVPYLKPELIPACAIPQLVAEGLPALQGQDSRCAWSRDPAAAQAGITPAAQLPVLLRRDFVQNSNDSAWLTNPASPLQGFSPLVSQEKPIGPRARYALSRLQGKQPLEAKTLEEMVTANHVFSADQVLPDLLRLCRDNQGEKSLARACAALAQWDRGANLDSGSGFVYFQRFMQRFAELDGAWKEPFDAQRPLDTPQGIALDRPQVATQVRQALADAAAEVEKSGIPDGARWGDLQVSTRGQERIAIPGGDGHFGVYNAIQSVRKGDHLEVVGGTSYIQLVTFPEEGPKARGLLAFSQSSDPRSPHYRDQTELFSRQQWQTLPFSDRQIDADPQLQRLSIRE

outcome, inactive:
CN1C(=O)S/C(=C\c2ccc(-n3cncn3)cc2)C1=O, c1ccc2sc(-c3ccc4c(c3)OCO4)nc2c1, COc1ccc(C(=O)N/N=C/c2ccc(OC)c(CN3CCCc4ccccc43)c2)cc1, COc1ccc(-c2onc3ccc(Br)cc23)cc1, Cc1ccc2nc(-c3ccc(NS(=O)(=O)c4ccc(F)cc4)cc3)sc2c1, CN(C)CCN(C(=O)C1=COCCO1)c1nc2ccc(Cl)cc2s1, O=C(COC(=O)/C=C/c1cccc(Br)c1)NC1CCCCCC1, CC(NC(=O)C1CCCN(C(=O)c2ccc(Cl)cc2)C1)c1cccc(C(F)(F)F)c1 (stereo not given), O=C(CCCN1C(=O)/C(=C/c2ccccc2)SC1=S)Nc1ccccc1O, CC1CCCCN1C(=O)CSc1nc2ccccc2[nH]1 (stereo not given), COC(=O)c1cc(S(=O)(=O)Nc2cccc(S(N)(=O)=O)c2)oc1C, Cc1cc(C(=O)OCC(=O)Nc2cc(C)on2)c2ccccc2n1, CN1C=CC=C/C1=C1\SC(=S)N(Cc2ccccc2)C1=O, COC(=O)C1CCN(C2CC(=O)N(c3cc(C)cc(C)c3)C2=O)CC1 (stereo not given), O=C(/C=C/c1ccc(Cl)cc1)N1CCN(c2ccccc2[N+](=O)[O-])CC1, Cc1ccccc1NC(=O)Cn1nc(-c2ccccc2)nc1-c1ccccc1, CC(C)[N+]1=C2C=CC=CC=C2SC12C([N+](=O)[O-])=CC(=[N+]([O-])[O-])C=C2[N+](=O)[O-] (stereo not given), COCC(=O)Oc1c(S(=O)(=O)c2ccc(C)cc2)c(C)nn1-c1ccccc1, CN(c1ccc(C(=O)Nc2ccc3c(c2)OCCO3)cc1)S(C)(=O)=O, O=c1oc(-c2ccc(F)cc2)nc2ccsc12, COc1ccc(OCCSc2nc3ccccc3n2CCC(=O)O)cc1, O=C(OCc1nc2ccccc2s1)c1ccc([N+](=O)[O-])o1, O=c1[nH]c(C2CCN(S(=O)(=O)c3ccc(C(F)(F)F)cc3)CC2)nc2c1nnn2Cc1ccc(F)cc1, COc1ccc(CCNC(=O)/C(C#N)=C/c2ccc(OCC(=O)NCC3CCCO3)cc2)cc1OC (stereo not given), COCC(=O)N1CCC(Oc2ccc(C(=O)NCCc3ccncc3)cc2)CC1, COC(=O)C(C(=O)OC)c1ncccc1[N+](=O)[O-], COc1ccc(OC2CCN(S(=O)(=O)c3ccc(OC)c(OC)c3)CC2)cc1, Cc1cccc(Nc2nnc(SCC(=O)c3c(N)n(C4CC4)c(=O)[nH]c3=O)s2)c1, CCCN(c1nc(C)cc(OC)n1)S(=O)(=O)c1ccccc1, COc1cccc(CN(C)CC(=O)NNC(=O)c2ccc(Cl)cc2)c1, COc1ccc(Cl)c(NCCC(=O)O)c1, CN1C(=O)/C(=C/c2ccc(O)c([N+](=O)[O-])c2)N(C)C1=S, O=C(NCC1CCCCC1)c1cc(Br)ccc1Cl, CCOC(=O)c1ccc(Nc2ncccc2[N+](=O)[O-])cc1, Cc1ccc(-n2c(C)cn(C(=O)c3ccccc3)c2=S)cc1
